# Assays:
# Experiment in all cases: SPOT peptide array binding signal intensity (averaged, normalized) (arbitrary units (background-subtracted, floor 0; scale differs between SH3 domains)); higher = stronger binding of the SH3 domain to the peptide
# [1] = target: AgAbp1
# How it was run: (§1)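 GST-fused SH3 domains, from four yeast species, were produced in E. coli BL21(DE3) and captured on glutathione Sepharose. Membranes of cellulose carrying synthetic 15-mer peptides, in which cysteines had been replaced by serines, were exposed to each domain at 10 μg/ml overnight at 4°C in TBS-based blocking buffer. After anti-GST antibody, an HRP anti-mouse secondary and luminol, spots were imaged and quantified using Genespotter. Binding signal is normalized and background-subtracted spot intensity, averaged over replicates, in arbitrary units that differ between domains.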
# [2] = target: AgBbc1
# How it was run: as §1
# [3] = target: AgBem1-D1
# How it was run: as §1
# [4] = target: AgBzz1-D1
# How it was run: as §1
# [5] = target: AgBzz1-D2
# How it was run: as §1
# [6] = target: AgCyk3
# How it was run: as §1
# [7] = target: AgFus1
# How it was run: as §1
# [8] = target: AgHof1
# How it was run: as §1
# [9] = target: AgHse1
# How it was run: as §1
# [10] = target: AgLsb1
# How it was run: as §1
# [11] = target: AgLsb4
# How it was run: as §1
# [12] = target: AgMyo5
# How it was run: as §1
# [13] = target: AgNbp2
# How it was run: as §1
# [14] = target: AgRvs167
# How it was run: as §1
# [15] = target: AgSho1
# How it was run: as §1
# [16] = target: AgSla1-D1-D2
# How it was run: as §1
# [17] = target: AgSla1-D3
# How it was run: as §1
# [18] = target: CaAbp1-D1
# How it was run: as §1
# [19] = target: CaAbp1-D2
# How it was run: as §1
# [20] = target: CaBbc1
# How it was run: as §1
# [21] = target: CaBem1-D1
# How it was run: as §1
# [22] = target: CaBzz1-D1
# How it was run: as §1
# [23] = target: CaBzz1-D2
# How it was run: as §1
# [24] = target: CaCyk3
# How it was run: as §1
# [25] = target: CaFus1
# How it was run: as §1
# [26] = target: CaHof1
# How it was run: as §1
# [27] = target: CaHse1
# How it was run: as §1
# [28] = target: CaLsb1
# How it was run: as §1
# [29] = target: CaLsb4
# How it was run: as §1
# [30] = target: CaMyo5
# How it was run: as §1
# [31] = target: CaNbp2
# How it was run: as §1
# [32] = target: CaRvs167
# How it was run: as §1
# [33] = target: CaRvs167-3
# How it was run: as §1
# [34] = target: CaSho1
# How it was run: as §1
# [35] = target: CaSla1-D1-D2
# How it was run: as §1
# [36] = target: CaSla1-D3
# How it was run: as §1
# [37] = target: ScAbp1
# How it was run: as §1
# [38] = target: ScBbc1
# How it was run: as §1
# [39] = target: ScBem1-D1
# How it was run: as §1
# [40] = target: ScBzz1-D1
# How it was run: as §1
# [41] = target: ScBzz1-D2
# How it was run: as §1
# [42] = target: ScCyk3
# How it was run: as §1
# [43] = target: ScFus1
# How it was run: as §1
# [44] = target: ScHof1
# How it was run: as §1
# [45] = target: ScHse1
# How it was run: as §1
# [46] = target: ScLsb1
# How it was run: as §1
# [47] = target: ScLsb2
# How it was run: as §1
# [48] = target: ScLsb3
# How it was run: as §1
# [49] = target: ScLsb4
# How it was run: as §1
# [50] = target: ScMyo3
# How it was run: as §1
# [51] = target: ScMyo5
# How it was run: as §1
# [52] = target: ScNbp2
# How it was run: as §1
# [53] = target: ScPex13
# How it was run: as §1
# [54] = target: ScRvs167
# How it was run: as §1
# [55] = target: ScSho1
# How it was run: as §1
# [56] = target: ScSla1-D1-D2
# How it was run: as §1
# [57] = target: ScSla1-D3
# How it was run: as §1
# [58] = target: SpAbp1-D1
# How it was run: as §1
# [59] = target: SpBbc1
# How it was run: as §1
# [60] = target: SpBzz1-D1
# How it was run: as §1
# [61] = target: SpBzz1-D2
# How it was run: as §1
# [62] = target: SpCyk3
# How it was run: as §1
# [63] = target: SpHof1
# How it was run: as §1
# [64] = target: SpHof1-2
# How it was run: as §1
# [65] = target: SpHof1-3
# How it was run: as §1
# [66] = target: SpHse1
# How it was run: as §1
# [67] = target: SpLsb1
# How it was run: as §1
# [68] = target: SpLsb4
# How it was run: as §1
# [69] = target: SpMyo1
# How it was run: as §1
# [70] = target: SpNbp2
# How it was run: as §1
# [71] = target: SpPex13
# How it was run: as §1
# [72] = target: SpRvs167
# How it was run: as §1
# [73] = target: SpSla1-D1-D2
# How it was run: as §1
# [74] = target: SpSla1-D3
# How it was run: as §1
binder,measurement,setting,value
VRVKKRPLIRPLNSS,SPOT peptide array binding signal intensity,[1],450
same,SPOT peptide array binding signal intensity,[2],184
same,SPOT peptide array binding signal intensity,[3],244
same,SPOT peptide array binding signal intensity,[4],6.5
same,SPOT peptide array binding signal intensity,[5],215
same,SPOT peptide array binding signal intensity,[6],6
same,SPOT peptide array binding signal intensity,[7],223
same,SPOT peptide array binding signal intensity,[8],48.5
same,SPOT peptide array binding signal intensity,[9],646
same,SPOT peptide array binding signal intensity,[10],2.5
same,SPOT peptide array binding signal intensity,[11],81
same,SPOT peptide array binding signal intensity,[12],0.5
same,SPOT peptide array binding signal intensity,[13],220
same,SPOT peptide array binding signal intensity,[14],2.33
same,SPOT peptide array binding signal intensity,[15],53
same,SPOT peptide array binding signal intensity,[16],442
same,SPOT peptide array binding signal intensity,[17],12.8
same,SPOT peptide array binding signal intensity,[18],1520
same,SPOT peptide array binding signal intensity,[19],1190
same,SPOT peptide array binding signal intensity,[20],278
same,SPOT peptide array binding signal intensity,[21],378
same,SPOT peptide array binding signal intensity,[22],153
same,SPOT peptide array binding signal intensity,[23],101
same,SPOT peptide array binding signal intensity,[24],132
same,SPOT peptide array binding signal intensity,[25],381
same,SPOT peptide array binding signal intensity,[26],1
same,SPOT peptide array binding signal intensity,[27],15
same,SPOT peptide array binding signal intensity,[28],2
same,SPOT peptide array binding signal intensity,[29],104
same,SPOT peptide array binding signal intensity,[30],1.5
same,SPOT peptide array binding signal intensity,[31],311
same,SPOT peptide array binding signal intensity,[32],8.5
same,SPOT peptide array binding signal intensity,[33],183
same,SPOT peptide array binding signal intensity,[34],370
same,SPOT peptide array binding signal intensity,[35],534
same,SPOT peptide array binding signal intensity,[36],0.25
same,SPOT peptide array binding signal intensity,[37],138
same,SPOT peptide array binding signal intensity,[38],82
same,SPOT peptide array binding signal intensity,[39],70
same,SPOT peptide array binding signal intensity,[40],11.5
same,SPOT peptide array binding signal intensity,[41],11
same,SPOT peptide array binding signal intensity,[42],91.5
same,SPOT peptide array binding signal intensity,[43],156
same,SPOT peptide array binding signal intensity,[44],0.75
same,SPOT peptide array binding signal intensity,[45],1480
same,SPOT peptide array binding signal intensity,[46],57.8
same,SPOT peptide array binding signal intensity,[47],5.5
same,SPOT peptide array binding signal intensity,[48],312
same,SPOT peptide array binding signal intensity,[49],19
same,SPOT peptide array binding signal intensity,[50],3
same,SPOT peptide array binding signal intensity,[51],1.5
same,SPOT peptide array binding signal intensity,[52],312
same,SPOT peptide array binding signal intensity,[53],0.25
same,SPOT peptide array binding signal intensity,[54],15.5
same,SPOT peptide array binding signal intensity,[55],386
same,SPOT peptide array binding signal intensity,[56],330
same,SPOT peptide array binding signal intensity,[57],16
same,SPOT peptide array binding signal intensity,[58],388
same,SPOT peptide array binding signal intensity,[59],9.75
same,SPOT peptide array binding signal intensity,[60],150
KDKKTKPTPPPKPSH,SPOT peptide array binding signal intensity,[1],494
same,SPOT peptide array binding signal intensity,[2],26.8
same,SPOT peptide array binding signal intensity,[3],60.5
same,SPOT peptide array binding signal intensity,[4],42
same,SPOT peptide array binding signal intensity,[5],48
same,SPOT peptide array binding signal intensity,[6],≤ 0
same,SPOT peptide array binding signal intensity,[7],≤ 0
same,SPOT peptide array binding signal intensity,[8],19.5
same,SPOT peptide array binding signal intensity,[9],29
same,SPOT peptide array binding signal intensity,[10],≤ 0
same,SPOT peptide array binding signal intensity,[11],≤ 0
same,SPOT peptide array binding signal intensity,[12],≤ 0
same,SPOT peptide array binding signal intensity,[13],≤ 0
same,SPOT peptide array binding signal intensity,[14],1.5
same,SPOT peptide array binding signal intensity,[15],34.5
same,SPOT peptide array binding signal intensity,[16],7
same,SPOT peptide array binding signal intensity,[17],4
same,SPOT peptide array binding signal intensity,[18],275
same,SPOT peptide array binding signal intensity,[19],226
same,SPOT peptide array binding signal intensity,[20],132
same,SPOT peptide array binding signal intensity,[21],0.5
same,SPOT peptide array binding signal intensity,[22],1220
same,SPOT peptide array binding signal intensity,[23],715
same,SPOT peptide array binding signal intensity,[24],≤ 0
same,SPOT peptide array binding signal intensity,[25],≤ 0
same,SPOT peptide array binding signal intensity,[26],1.5
same,SPOT peptide array binding signal intensity,[27],2
same,SPOT peptide array binding signal intensity,[28],1
same,SPOT peptide array binding signal intensity,[29],≤ 0
same,SPOT peptide array binding signal intensity,[30],2.25
same,SPOT peptide array binding signal intensity,[31],0.5
same,SPOT peptide array binding signal intensity,[32],1.5
same,SPOT peptide array binding signal intensity,[33],4.5
same,SPOT peptide array binding signal intensity,[34],6
same,SPOT peptide array binding signal intensity,[35],10
same,SPOT peptide array binding signal intensity,[36],2
same,SPOT peptide array binding signal intensity,[37],735
same,SPOT peptide array binding signal intensity,[38],≤ 0
same,SPOT peptide array binding signal intensity,[39],9
same,SPOT peptide array binding signal intensity,[40],≤ 0
same,SPOT peptide array binding signal intensity,[41],79
same,SPOT peptide array binding signal intensity,[42],1
same,SPOT peptide array binding signal intensity,[43],31
same,SPOT peptide array binding signal intensity,[44],1.75
same,SPOT peptide array binding signal intensity,[45],38
same,SPOT peptide array binding signal intensity,[46],≤ 0
same,SPOT peptide array binding signal intensity,[47],≤ 0
same,SPOT peptide array binding signal intensity,[48],328
same,SPOT peptide array binding signal intensity,[49],≤ 0
same,SPOT peptide array binding signal intensity,[50],≤ 0
same,SPOT peptide array binding signal intensity,[51],≤ 0
same,SPOT peptide array binding signal intensity,[52],17
same,SPOT peptide array binding signal intensity,[53],≤ 0
same,SPOT peptide array binding signal intensity,[54],1.17
same,SPOT peptide array binding signal intensity,[55],334
same,SPOT peptide array binding signal intensity,[56],9
same,SPOT peptide array binding signal intensity,[57],5
same,SPOT peptide array binding signal intensity,[58],148
same,SPOT peptide array binding signal intensity,[59],3.75
same,SPOT peptide array binding signal intensity,[60],26.5
same,SPOT peptide array binding signal intensity,[61],≤ 0
same,SPOT peptide array binding signal intensity,[62],≤ 0
same,SPOT peptide array binding signal intensity,[63],5.5
same,SPOT peptide array binding signal intensity,[64],5.5
same,SPOT peptide array binding signal intensity,[65],67.8
same,SPOT peptide array binding signal intensity,[66],9.25
same,SPOT peptide array binding signal intensity,[67],70.5
same,SPOT peptide array binding signal intensity,[68],≤ 0
same,SPOT peptide array binding signal intensity,[69],2
same,SPOT peptide array binding signal intensity,[70],31
same,SPOT peptide array binding signal intensity,[71],9
same,SPOT peptide array binding signal intensity,[72],2
same,SPOT peptide array binding signal intensity,[73],1.5
same,SPOT peptide array binding signal intensity,[74],≤ 0

# Reference: the supplement of paper PMC4466140
